Source: PubChem
aSyn UTR act: Activators working through SNCA 5'UTR binding (MLPCN); 300,000 compounds, 7.1% hits; alpha-synuclein 5'UTR reporter, activators screen; activity score, % (tested at 7.5 µM), hits read low; in the data active = activity score below about -60%
* marks the source's active call; other numbers are inactive results. These entries were drawn from the full list.

COc1ccc(C(=O)CSc2nccn2C)cc1 was read as aSyn UTR act -80*.
For CCCOc1ccc(/C=N/NC(=S)Nc2ccccc2[N+](=O)[O-])c(O)c1 the results were aSyn UTR act 101.
`COc1ccc(C(=O)Nn2c(SCc3cccc([N+](=O)[O-])c3)nc3ccccc3c2=O)cc1` gave aSyn UTR act 66.
For Cc1ccc(/C=C2\SC(=S)N(CCCC(=O)NNC(=O)c3ccccc3O)C2=O)cc1 the results were aSyn UTR act 107.
For Fc1ccc(CSc2nnc(-c3ccco3)o2)cc1 the results were aSyn UTR act -117*.
Screening CC1CCCC(C)N1CCCNC(=O)c1ccc2nc(N3CCCCC3)sc2c1 (stereo unspecified) returned aSyn UTR act -237*.
`CC(C)C(=O)NC(=S)Nc1sc2c(c1C(N)=O)CCCC2` gave aSyn UTR act -121*.
Screening CC(C)CN(C(=O)c1ccc(=O)n(C)n1)c1nc2ccccc2s1 returned aSyn UTR act -109*.
For O=C(Nc1cc(Br)ccc1O)c1cc(-c2ccccc2)on1 the results were aSyn UTR act -131*.
For Clc1cccc(/C=N/N2CCN(Cc3ccccc3)CC2)c1 the results were aSyn UTR act -91*.
Screening Cc1cc(C(=O)N2CCN(c3cccc(Cl)c3)CC2)c(C)o1 returned aSyn UTR act -137*.
For CCOc1ccc(/C=N/NC(=O)c2ccoc2C)cc1OC the results were aSyn UTR act -110*.
COc1ccc(N/C=C\C(=O)c2ccc3c(c2)OCO3)cc1 was read as aSyn UTR act -264*.
For Cc1cc(O)c(NC(=O)c2ccco2)cc1C the results were aSyn UTR act -98*.
Screening COc1ccc(/C=N/Nc2ccc(C(=O)O)cc2)c(OC)c1OC returned aSyn UTR act -118*.
Screening Cc1ccc(C)c(S(=O)(=O)NC(C)C(=O)Nc2ccc(-c3nc4ccccc4s3)cc2)c1 (stereo unspecified) returned aSyn UTR act -108*.
`Cc1cc(C)c(S(=O)(=O)Nc2ccc(N(C)C)cc2)c(C)c1-n1cnnn1` gave aSyn UTR act -79*.
`CCOc1ccc(-c2cc(C(=O)N/N=C(\C)c3cccnc3)c3ccccc3n2)cc1` gave aSyn UTR act -92*.
For COc1ccc2c(c1)C(C)=CC(C)(C)N2S(=O)(=O)c1ccc(NC(C)=O)cc1 the results were aSyn UTR act 71.
N#C/C(=C(/O)CSc1ccccn1)c1nc2ccccc2s1 was read as aSyn UTR act -62*.
`COc1ccccc1-c1cnn2c(NCCc3ccccc3)cc(C)nc12` gave aSyn UTR act -112*.
Screening Cc1sc2ncnc(N/N=C/c3ccccc3O)c2c1C returned aSyn UTR act 106.
`CN(C)CCCN(C(=O)c1ccc2c(c1)CCCC2)c1nc2ccc(F)cc2s1` gave aSyn UTR act -157*.
CC(Sc1nnc(NC2CCCCC2)s1)C(=O)Nc1ccc2c(c1)C(=O)c1ccccc1C2=O (stereo unspecified) was read as aSyn UTR act -79*.
For Oc1ccc(N=Nc2ccc(Br)cc2)c(O)c1 the results were aSyn UTR act -226*.
For O=S(=O)(c1ccc(F)cc1)c1snnc1-c1ccccc1 the results were aSyn UTR act -76*.
Screening CSc1ccc(-c2nnn(Cc3ccc(Br)cc3)n2)cc1 returned aSyn UTR act -74*.
`Cc1nn(-c2ccccc2)c(Cl)c1/C=N\NC(=O)c1cnccn1` gave aSyn UTR act -106*.
`C#CCSc1nnc(-c2ccc(O)cc2)o1` gave aSyn UTR act -138*.
O=C(/C=C/c1ccco1)Nc1cccc2cccnc12 was read as aSyn UTR act -168*.
For COc1ccccc1N1C(=O)C(Cl)=C(Nc2ccccc2O)C1=O the results were aSyn UTR act -127*.
Screening O=C(NC1CCCCC1)c1noc2c1CCCCC2 returned aSyn UTR act -90*.
Screening COc1cc2c(cc1NC(=O)CN1CCN(S(=O)(=O)c3ccccc3F)CC1)oc1ccccc12 returned aSyn UTR act -91*.
`CC12CCC(C(=O)Nc3nc4ccccc4s3)(OC1=O)C2(C)C` (stereo unspecified) gave aSyn UTR act -113*.
For O=C(c1cn(-c2ccc(Cl)c(Cl)c2)nn1)C1CC1 the results were aSyn UTR act -107*.
CC(=O)N(C1=C(Cl)C(=O)c2ccccc2C1=O)C1CCCCC1 was read as aSyn UTR act 58.
For CCc1nnc(NC(=O)c2sc3nc4c(cc3c2N)CCCCC4)s1 the results were aSyn UTR act -138*.
For O=S(=O)(c1ccc(Cl)c(Cl)c1)c1snnc1-c1ccccc1 the results were aSyn UTR act 118.
COc1ccc(C(=O)CC(=O)c2ccc(OC)cc2)cc1 was read as aSyn UTR act -71*.
Screening O=C(Nc1ccc(Br)c(Cl)c1)c1ccco1 returned aSyn UTR act -162*.
For CCCc1cc(C(=O)Nc2ccc(CC)cc2)no1 the results were aSyn UTR act -169*.
CC(=O)c1ccc(NS(=O)(=O)c2cccc(C)c2)cc1 was read as aSyn UTR act -127*.
For CCC(=O)NCCc1nc2cc(NC(=O)c3ccccc3Cl)ccc2n1C the results were aSyn UTR act -78*.
Screening Cc1ccc(-c2cc(C(=O)N3CCN(c4ccccc4O)CC3)c3ccccc3n2)o1 returned aSyn UTR act -81*.
`CC(=O)Nc1ccc(S(=O)(=O)N/N=C/c2ccc(C)s2)cc1` gave aSyn UTR act -137*.
For C/C(=C\c1ccccc1)C(=O)NCCc1ccccc1 the results were aSyn UTR act -62*.
`CCOc1ccc(N(CC(=O)NCc2ccccc2OC)S(C)(=O)=O)cc1` gave aSyn UTR act -90*.
For COCCn1c(C)cc(/C=C2/NC(=O)N(c3cccc(Cl)c3)C2=O)c1C the results were aSyn UTR act -133*.
Screening Cc1ccc(/C=N/Nc2nncn2N)cc1 returned aSyn UTR act -120*.
CC1CC(C)(C)Nc2ccc(OC(=O)c3ccco3)cc21 (stereo unspecified) was read as aSyn UTR act 70.
CN(C)c1ccc(C(O)Cc2nc3ccccc3n2C)cc1 (stereo unspecified) was read as aSyn UTR act -97*.
COc1ccc(NC(=O)CSc2ccccc2)c([N+](=O)[O-])c1 was read as aSyn UTR act -106*.
Screening Cc1cc(C)c2c3c(sc2n1)C(c1cccc(F)c1)C(C#N)=C(N)O3 (stereo unspecified) returned aSyn UTR act -76*.
Screening CC(C)Oc1ccc(C(=O)NCc2cccs2)cc1 returned aSyn UTR act -85*.
`CCOc1ccc(CNC(=O)Nc2ccccc2)cc1` gave aSyn UTR act -103*.
O=C(NCCC1=CCCCC1)NC12CC3CC(CC(C3)C1)C2 was read as aSyn UTR act -118*.
Screening CCS(=O)(=O)Nc1cc(-c2nc3cccnc3s2)ccc1C returned aSyn UTR act -123*.
Screening CC(=O)N(C)c1ccc(NC(=O)c2ccco2)cc1 returned aSyn UTR act -80*.
For Cc1ccc(-c2nc3ccsc3c(=O)[nH]2)cc1 the results were aSyn UTR act -137*.
Screening O=C(O)CCCn1c(O)c(C=C2N=c3ccccc3=N2)sc1=S returned aSyn UTR act -89*.
O=C(N/N=C/c1ccc2c(c1)OCO2)c1cccc(NC(=O)c2ccccc2Cl)c1 was read as aSyn UTR act -158*.
Screening CCOc1ccc(N/C=C\C(=O)c2ccc3c(c2)OCO3)cc1 returned aSyn UTR act -89*.
Screening Cc1ccc(-c2csc(=S)[nH]2)cc1 returned aSyn UTR act -113*.
For COc1ccc(C(=O)COC(=O)c2cccnc2Cl)c(OC)c1 the results were aSyn UTR act -144*.
`CC[C@H](CO)Nc1nc(Nc2cccc(Cl)c2)c2ncn(C(C)C)c2n1` gave aSyn UTR act 57.
`CSc1ccccc1OCc1cc(C(=O)N[C@H]2CCCCNC2=O)no1` gave aSyn UTR act -83*.
`Cc1ccc2[nH]c3c(c2c1)CCc1cn[nH]c1-3` gave aSyn UTR act -62*.
